ELG1 repair inh: qHTS screen for small molecules that inhibit ELG1-dependent DNA repair in human embryonic kidney (HEK293T) cells expressing luciferase-tagged ELG1. HEK293T ELG1-luciferase reporter, luminescence, 16 h; DNA damage induced by 5-fluorouridine. Potency, µM (titrated, usually from 46.1 µM), hits mostly inhibitors. actives 2.3% (n = 330,000). AID 504467, 2011; further: nearly all actives have a fitted effect of over 55% in size
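Luminescence from the luciferase reporter, measured 30 min after ONE-Glo reagent at room temperature, was the read-out. Beforehand, 2,000 cells per well were exposed for 16 hr at 37 °C to 5-fluorouridine together with compound or vehicle.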
KB-V1 MDR tox: qHTS assay for MDR1-selective chemotherapeutics: Primary screen using the drug-selected MDR subline cells KB-V1; KB-V1 MDR cells viability, CellTiter-Glo, 72 h; Potency, µM (highest dose often 46.1 µM), usual class: cytotoxic; actives 3.4% (n = 400,000); AID 1347076, 2019; further: nearly all actives have a fitted effect of over 60% in size
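KB-V1 cells (P-gp-expressing MDR subline of KB-3-1) in phenol-red-free DMEM with 10% FBS were exposed to library compounds over a concentration series for 72 h at 37 degrees C. Viability read by CellTiter-Glo luminescence; concentration-effect curves fitted after normalization.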
MCF10A rerep: A quantitative high throughput screen for small molecules that induce DNA re-replication in MCF 10a normal breast cells. AID 624296, 2012. MCF 10A DNA re-replication, Hoechst nuclear intensity, 48 h. actives 2.9% (n = 350,000). Potency, µM (titrated, usually from 46.1 µM), actives largely listed as activators; further: nearly all actives have a fitted effect of over 50% in size
SW480 rereplic: A quantitative high throughput screen for small molecules that induce DNA re-replication in SW480 colon adenocarcinoma cells; SW480 DNA re-replication, Hoechst DNA content imaging, 48 h; Potency, µM (highest dose often 46.1 µM), most hits filed as activators; AID 624297, 2012; actives 1.8% (n = 340,000); further: nearly all actives have a fitted effect of over 55% in size
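Image-based DNA-content assay: after two days of treatment, nuclei were labelled with the DNA dye Hoechst and imaged, and hits were compounds raising the count of nuclei showing high fluorescence intensity.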
KB-3-1 cytotox: qHTS assay for MDR1-selective chemotherapeutics: Primary screen using the parental adenocarcinoma cell KB-3-1; KB-3-1 viability, CellTiter-Glo ATP luminescence, 72 h; Potency, µM (series often up to 46.1 µM), most hits filed as cytotoxic; actives 1.4% (n = 400,000); AID 1347075, 2019; further: nearly all actives have a fitted effect of over 60% in size
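Screening of KB-3-1 cells (DMEM, 10% FBS, phenol-red free) ran from lowest to highest compound concentration; after 72 h at 37 °C viability was read luminescently and curves fitted.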
A number is an active result; 0 = inactive; ? = inconclusive; - = no result given; ! = a repeat was not active; [ ] = another dose, or the depositor's remark. A selection: hits, their analogues and other compounds. The true share with any hit is near 8.2%. The call rests on the fitted dose curve; in most records, active means well fitted curve in the direction sought with a large enough effect; inconclusive means small, poorly fitted or top-dose-only effect, or another doubt; inactive means no such curve, though single readings can be large; an effect the other way counts as inactive or inconclusive.

SMILES	ELG1 repair inh	KB-V1 MDR tox	MCF10A rerep	SW480 rereplic	KB-3-1 cytotox
CCc1ccccc1NC(=O)Cn1nnc(C(=O)NCc2ccco2)c1N	-	?	-	-	8.2µM
CCOc1ccc(C(=O)NCC(c2ccco2)S(=O)(=O)c2cccs2)cc1 (centres undefined)	-	0	-	-	0
Cc1ccc(C)c(N2CCN(C(=O)CCS(=O)(=O)c3ccc4c(c3)oc(=O)n4C)CC2)c1	0	6.5µM!	0	0	?
CC(=O)N(C1=C(N)C(=O)c2ccccc2C1=O)c1ccccc1	18µM	0	0	?	?
CCOC(=O)c1c(C)nc2c(c1C)/C(=N/O)CC(C)(C)C2	18.4µM	?	0	0	0
O=C(COC(=O)/C=C/c1ccccc1)NCc1ccco1	-	0	-	-	0
O=C(O)c1cc(-c2cccnc2)nc2ccc(Br)cc12	0	0	0[9.22 µM]	0	0
COc1cc(N(C)C)ccc1[C@]1(O)C(=O)N(C)c2ccc(Br)cc21	-	?	-	-	0
COc1cc(/C=N/NC(=O)c2ccc3c(c2)OCO3)ccc1O	?	0	0	0	0
CCOc1ccccc1N(CC)C(=O)Cn1ncc2c([nH]c3ccccc32)c1=O	-	0	-	-	?
COc1cccc(/C=N/NC(=O)c2oc3nc(-c4ccccc4)cc(-c4ccco4)c3c2N)c1	16µM	0	?	?	0
CCOC(=O)C1=C(c2ccccc2)c2ccccc2N(S(=O)(=O)C(F)(F)F)C1C(=O)OCC (centres undefined)	16µM	0	?	0	0
O=C(NC1CCN(Cc2ccccc2)CC1)c1ccc(Cn2c(=O)c3ccccc3n(Cc3ccc(Cl)cc3)c2=O)cc1	-	?	-	-	0
CCCN1C(=O)/C(=C\c2nc3ccccc3c(=O)[nH]2)c2ccccc21	0	?	?	0	0
COc1ccc(NC(=O)Cn2nnc(C(=O)NCCc3ccccc3)c2N)c(OC)c1	0	0	0	0	0
O=C(Nc1cccc(C(F)(F)F)c1)N1CCC(c2nc(-c3ccc(F)cc3)no2)CC1	?	2.6µM	?	0	0
Oc1ccccc1/C=N/Nc1cc(N2CCCC2)nc(N2CCCC2)n1	?	0	18µM	?	?
O=C(c1ccccc1Br)N(Cc1ccccc1F)C1CCS(=O)(=O)C1 (centres undefined)	-	0	-	-	0
C=CCn1c(SCC(=O)Nc2cc(C)ccc2OC)nnc1-c1ccco1	0	0	0	0	0
C=CCn1c(SCc2c(C)noc2C)nc2sc3c(c2c1=O)CCCCC3	?	?	?	0	0
COc1ccccc1OCC(=O)Nc1cc(S(=O)(=O)N2CCOCC2)ccc1N1CCCCC1	25.9µM	0	0	0	0
CCn1cc2nc(SCC(=O)Nc3ccc(OC)cc3OC)n(Cc3ccc(OC)cc3)c(=O)c2n1	0	?	3.3µM	7.3µM	?
COc1ccc(S(=O)(=O)N(C)C[C@@H]2OCc3cn(nn3)CCCC(=O)N([C@@H](C)CO)C[C@H]2C)cc1	-	?	-	-	0
CN1CCN(C(c2ccc(F)cc2)c2nnnn2Cc2cccs2)CC1 (centres undefined)	0	0	?	0[9.22 µM]	0
COc1ccc(C(=O)N2CCC3(CC2)NCCc2[nH]cnc23)cc1OC	0	?	0	0	0
SMILES	ELG1 repair inh	KB-V1 MDR tox	MCF10A rerep	SW480 rereplic	KB-3-1 cytotox
CCOc1ccc(C(=O)Nc2nnc(S(=O)(=O)Nc3ccccc3)s2)cc1	-	0	-	-	0
Cc1ccccc1Nc1nc(N)nc(CSc2nc3ccccc3c(=O)n2C)n1	?	16µM	?	0	0
COC(=O)[C@]1(Cc2ccccc2)N[C@H](CN(C)C(=O)c2ccc(C)cc2)[C@@H]2C(=O)N(Cc3ccccc3)C(=O)[C@@H]21	?	0	0	0[9.22 µM]	0
CC(C)c1nnc(NC(=O)CCC(=O)NC2CCCCCC2)s1	?	0	0	0	0
CCn1c(C(=O)NCc2ccccc2Br)cc2oc3ccccc3c21	-	0	-	-	0
O=C(NCCc1c[nH]c2ccccc12)C(=O)NCC1OCCN1S(=O)(=O)c1ccccc1 (centres undefined)	0	0	0	0	0
O=C(CN1C=NS(=O)(=O)c2ccccc21)Nc1ccc(F)cc1	-	?	-	-	0
CCCn1c2ccccc2c2nnc(SCc3[nH]c(=O)[nH]c3C(=O)CCCCC(=O)OCC)nc21	0	0	?	?	0
CCCCCCSc1ccc([C@@H]2[C@H]3C(=O)N(C)C(=O)[C@H]3[C@]3(C(=O)OC)CCCCN23)cc1OC	?	0	15µM	0	0
CCn1c(C(=O)NCc2ccccn2)cc2sccc21	?	15µM	0	0	0
Cc1ccc2nc(/C(C#N)=C/c3cn[nH]c3-c3ccc(F)cc3)[nH]c2c1	?	?	13µM	?	?
C=CCn1c(SCC(=O)Nc2cc(OC)c(NC(=O)c3ccco3)cc2OC)nnc1-c1ccncc1	23.1µM	0	0	0	0
CCOC(=O)c1c(C)[nH]c(C)c1C(=O)COC(=O)Cc1n[nH]c(=O)c2ccccc12	?	?	0	0	0
CCn1c(=O)c(=O)n(CC)c2cc(N3CCCCC3)c(NC(=O)c3ccccc3OC)cc21	-	0	-	-	0
CCc1cccc(CC)c1NC(=O)C1SC(=Nc2ccccc2C)C(c2nc3ccccc3s2)=C1N (centres undefined)	0	0	?	8.2µM	?
O=C(c1ccccc1)N1CCN(c2ccc([N+](=O)[O-])c(NCc3cccnc3)c2)CC1	?	2.59µM	0	0	?
C[C@H]1Cn2cnc(C(=O)NCC(=O)OC(C)(C)C)c2C(=O)N1	-	0	-	-	0
COc1cccc(NC(=O)c2cc(-c3ccccn3)nc3ccccc23)c1	?	1.8µM	0	0	?
O=C1[C@@H](Oc2ccccc2)[C@@H](c2cnc3ccccc3c2)N1c1ccccc1	16µM	0	?	?	0
COc1ccc(Nc2nc(-c3ccccc3)nc3ccccc23)c(OC)c1	?	0	?	?	0
Cc1coc2c(C)c3oc(=O)c(CCC(=O)NCCCn4ccnc4)c(C)c3cc12	0	0	0	?	0
CCn1cc(C(=O)N2CCN(c3ccc(OC)cc3)CC2)c2cc(OC)c(OC)cc2c1=O	0	?	0	0	0
CCOc1ccccc1C(=O)NC1CCN(Cc2nnnn2C2CCCC2)CC1	0	9.2µM	0	0	0
COc1ccccc1Nc1nc(N)nc(CN2CCN(Cc3ccc4c(c3)OCO4)CC2)n1	?	0	?	0	0
COc1cc(NCCCC(C)N)c2ncccc2c1 (centres undefined)	?	0	0	?	?
COCCn1c(SCC(=O)Nc2ccc(S(=O)(=O)N3CCOCC3)cc2)nc2ccccc21	?	5.2µM	0	0	0
Cc1ccc(C)c(OCC(=O)N/N=C/c2c(C)nn(-c3ccccc3)c2Cl)c1C	0	8.2µM	?	?	?
Cc1ccc(OC(C)C(=O)OCC(=O)Nc2sccc2C(N)=O)cc1 (centres undefined)	0	0	?	?	0

From PubChem BioAssay
